{"source": "the supplement of paper PMC6522484", "key": {"DLD1 [1]": {"system": "DLD1", "assay": "cell viability (CellTiter-Glo) relative to plate median (fraction of plate median); higher = more viable cells", "conditions": "5 µM; treatment time 24 h; reporter: 7TFP", "summary_of_the_method": "(§1)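 Each entry is a luminescence signal normalised to the plate median, averaged over independent replicates. The replicate count was two, and the cells were colorectal cancer lines with stable lentiviral TCF/Wnt firefly luciferase reporters exposed to library compounds at a final 5 µM for 24 h. Firefly luciferase and CellTiterGlo were measured on parallel plates.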"}, "HCT116": {"system": "HCT116", "assay": "cell viability (CellTiter-Glo) relative to plate median (fraction of plate median); higher = more viable cells", "conditions": "5 µM; treatment time 24 h; reporter: TCF4/Wnt", "summary_of_the_method": "as §1"}, "SW480 [2]": {"system": "SW480", "assay": "cell viability (CellTiter-Glo) relative to plate median (fraction of plate median); higher = more viable cells", "conditions": "5 µM; treatment time 24 h; reporter: 7TFP", "summary_of_the_method": "as §1"}, "DLD1 [3]": {"system": "DLD1", "assay": "TCF/Wnt firefly luciferase reporter signal relative to plate median (fraction of plate median); higher = higher Wnt reporter signal", "conditions": "5 µM; treatment time 24 h; reporter: 7TFP", "summary_of_the_method": "as §1"}, "SW480 [4]": {"system": "SW480", "assay": "TCF/Wnt firefly luciferase reporter signal relative to plate median (fraction of plate median); higher = higher Wnt reporter signal", "conditions": "5 µM; treatment time 24 h; reporter: 7TFP", "summary_of_the_method": "as §1"}}, "note": "± gives the standard deviation of the averaged measurements.", "data": [{"smiles": "COc1ccc(-c2coc3c(O)c(OC)ccc3c2=O)cc1", "values": [{"measurement": "cell viability", "setting": "DLD1 [1]", "result": "0.969 ± 0.073"}, {"measurement": "cell viability", "setting": "HCT116", "result": "0.984 ± 0.08"}, {"measurement": "cell viability", "setting": "SW480 [2]", "result": "0.99 ± 0.014"}, {"measurement": "TCF/Wnt firefly luciferase reporter signal", "setting": "DLD1 [3]", "result": "1 ± 0.12"}, {"measurement": "TCF/Wnt firefly luciferase reporter signal", "setting": "SW480 [4]", "result": "1.01 ± 0.095"}]}, {"smiles": "COc1ccc(-c2cc(=O)c3c(O)cc(O)cc3o2)cc1", "values": [{"measurement": "cell viability", "setting": "DLD1 [1]", "result": "1.03 ± 0.08"}, {"measurement": "cell viability", "setting": "HCT116", "result": "0.935 ± 0.019"}, {"measurement": "cell viability", "setting": "SW480 [2]", "result": "1.05 ± 0.064"}, {"measurement": "TCF/Wnt firefly luciferase reporter signal", "setting": "DLD1 [3]", "result": "0.912 ± 0.026"}, {"measurement": "TCF/Wnt firefly luciferase reporter signal", "setting": "SW480 [4]", "result": "1.01 ± 0.091"}]}, {"smiles": "COC1=CC(=O)C(C(=O)c2ccccc2)=CC1=O", "values": [{"measurement": "cell viability", "setting": "DLD1 [1]", "result": "0.965 ± 0.015"}, {"measurement": "cell viability", "setting": "HCT116", "result": "0.991 ± 0.028"}, {"measurement": "cell viability", "setting": "SW480 [2]", "result": "0.975 ± 0.028"}, {"measurement": "TCF/Wnt firefly luciferase reporter signal", "setting": "DLD1 [3]", "result": "1.03 ± 0.09"}, {"measurement": "TCF/Wnt firefly luciferase reporter signal", "setting": "SW480 [4]", "result": "1.04 ± 0.063"}]}, {"smiles": "CN(CCOc1ccc(CC2SC(=O)NC2=O)cc1)c1ccccn1", "note": "(stereo not given)", "values": [{"measurement": "cell viability", "setting": "DLD1 [1]", "result": "0.935 ± 0.03"}, {"measurement": "cell viability", "setting": "HCT116", "result": "0.894 ± 0.044"}, {"measurement": "cell viability", "setting": "SW480 [2]", "result": "0.949 ± 0.04"}, {"measurement": "TCF/Wnt firefly luciferase reporter signal", "setting": "DLD1 [3]", "result": "0.899 ± 0.09"}, {"measurement": "TCF/Wnt firefly luciferase reporter signal", "setting": "SW480 [4]", "result": "0.906 ± 0.15"}]}, {"smiles": "C#C[C@]1(O)CC[C@H]2[C@@H]3CCC4=CC(=O)CC[C@@H]4[C@H]3CC[C@@]21C", "values": [{"measurement": "cell viability", "setting": "DLD1 [1]", "result": "1.15 ± 0.085"}, {"measurement": "cell viability", "setting": "HCT116", "result": "0.9935 ± 0.0092"}, {"measurement": "cell viability", "setting": "SW480 [2]", "result": "1.04 ± 0.064"}, {"measurement": "TCF/Wnt firefly luciferase reporter signal", "setting": "DLD1 [3]", "result": "0.847 ± 0.27"}, {"measurement": "TCF/Wnt firefly luciferase reporter signal", "setting": "SW480 [4]", "result": "0.931 ± 0.03"}]}, {"smiles": "CCC(=O)OCC(=O)[C@@]1(OC(=O)CC)[C@@H](C)C[C@H]2[C@@H]3CCC4=CC(=O)C=C[C@]4(C)[C@@]3(Cl)[C@@H](O)C[C@@]21C", "values": [{"measurement": "cell viability", "setting": "DLD1 [1]", "result": "0.958 ± 0.0057"}, {"measurement": "cell viability", "setting": "HCT116", "result": "0.982 ± 0.11"}, {"measurement": "cell viability", "setting": "SW480 [2]", "result": 1.01}, {"measurement": "TCF/Wnt firefly luciferase reporter signal", "setting": "DLD1 [3]", "result": "0.94 ± 0.044"}, {"measurement": "TCF/Wnt firefly luciferase reporter signal", "setting": "SW480 [4]", "result": "0.941 ± 0.018"}]}, {"smiles": "CCCCOC(=O)c1ccc(N)cc1", "values": [{"measurement": "cell viability", "setting": "DLD1 [1]", "result": "1.02 ± 0.054"}, {"measurement": "cell viability", "setting": "HCT116", "result": "0.942 ± 0.023"}, {"measurement": "cell viability", "setting": "SW480 [2]", "result": "0.961 ± 0.021"}, {"measurement": "TCF/Wnt firefly luciferase reporter signal", "setting": "DLD1 [3]", "result": "0.936 ± 0.027"}, {"measurement": "TCF/Wnt firefly luciferase reporter signal", "setting": "SW480 [4]", "result": "1.03 ± 0.083"}]}, {"smiles": "CCN(CC)CCOc1ccc2c(c1)C(=O)c1cc(OCCN(CC)CC)ccc1-2", "values": [{"measurement": "cell viability", "setting": "DLD1 [1]", "result": "0.941 ± 0.083"}, {"measurement": "cell viability", "setting": "HCT116", "result": "0.925 ± 0.072"}, {"measurement": "cell viability", "setting": "SW480 [2]", "result": "0.998 ± 0.045"}, {"measurement": "TCF/Wnt firefly luciferase reporter signal", "setting": "DLD1 [3]", "result": "1.05 ± 0.093"}, {"measurement": "TCF/Wnt firefly luciferase reporter signal", "setting": "SW480 [4]", "result": "1.02 ± 0.06"}]}, {"smiles": "Clc1cccc(Cl)c1NC1=NCCN1", "values": [{"measurement": "cell viability", "setting": "DLD1 [1]", "result": "0.987 ± 0.033"}, {"measurement": "cell viability", "setting": "HCT116", "result": "0.925 ± 0.16"}, {"measurement": "cell viability", "setting": "SW480 [2]", "result": "0.988 ± 0.013"}, {"measurement": "TCF/Wnt firefly luciferase reporter signal", "setting": "DLD1 [3]", "result": "1.065 ± 0.0071"}, {"measurement": "TCF/Wnt firefly luciferase reporter signal", "setting": "SW480 [4]", "result": "1.01 ± 0.11"}]}, {"smiles": "COc1c(N2CCNC(C)C2)c(F)cc2c(=O)c(C(=O)O)cn(C3CC3)c12", "note": "(stereo not given)", "values": [{"measurement": "cell viability", "setting": "DLD1 [1]", "result": "0.925 ± 0.18"}, {"measurement": "cell viability", "setting": "HCT116", "result": "0.911 ± 0.082"}, {"measurement": "cell viability", "setting": "SW480 [2]", "result": "0.966 ± 0.048"}, {"measurement": "TCF/Wnt firefly luciferase reporter signal", "setting": "DLD1 [3]", "result": "0.933 ± 0.081"}, {"measurement": "TCF/Wnt firefly luciferase reporter signal", "setting": "SW480 [4]", "result": "0.906 ± 0.041"}]}, {"smiles": "N[C@@H](CC(=O)N1CCn2c(nnc2C(F)(F)F)C1)Cc1cc(F)c(F)cc1F", "values": [{"measurement": "cell viability", "setting": "DLD1 [1]", "result": "1.09 ± 0.042"}, {"measurement": "cell viability", "setting": "HCT116", "result": "0.997 ± 0.061"}, {"measurement": "cell viability", "setting": "SW480 [2]", "result": "0.963 ± 0.041"}, {"measurement": "TCF/Wnt firefly luciferase reporter signal", "setting": "DLD1 [3]", "result": "0.95 ± 0.069"}, {"measurement": "TCF/Wnt firefly luciferase reporter signal", "setting": "SW480 [4]", "result": "0.935 ± 0.081"}]}]}
